Experiment [1] can be described thus: small molecules captured by biotinylated probe aFSTL3 – biochemical, small-molecule microarray, fluorescence 635/667, stem cell growth factor project, primary screen (AID 1064).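 Note: measures binding of the biotinylated anti-FSTL3 antibody to printed compounds.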 To be noted: higher = more signal.
Experiment [2] can be described thus: binders from COS7 lysate, DM2A8 probe, primary screen, torsin A project, cell lysate, small-molecule microarray, fluorescence 635/667 (AID 1065). As to conditions: higher = more signal, COS7 lysate expressing mutant human TOR1A.
Experiment [3] is described as follows: small molecules captured by biotinylated probe aFGF2 – biochemical, small-molecule microarray, fluorescence 635/667, stem cell growth factor project, primary screen (AID 1067).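 Note: measures binding of biotinylated aFGF2 protein to printed compounds on slides; z-score merges feature fluorescence and signal-to-noise across triplicate slides.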 To be noted: higher = more signal.
Experiment [4] can be described thus: small molecules captured by biotinylated probe aFGF10 – biochemical, small-molecule microarray, fluorescence 635/667, stem cell growth factor project, primary screen (AID 1071).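 Note: score merges 667 nm spot intensity and signal to noise from triplicate slides.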 To be noted: higher = more signal.
For experiment [5], the target named is Neurogenic locus notch homolog protein 2 (Homo sapiens) (UniProt Q04721). Nature of the experiment: small molecules binding Notch2 protein – biochemical, small-molecule microarray, 635 nm fluorescence, stem cell growth factors, primary screen (AID 1073). As to conditions: higher = more signal.
The target of experiment [6] is Pro-neuregulin-1, membrane-bound isoform (Homo sapiens) (UniProt Q02297). Nature of the experiment: small molecules binding neuregulin-1 protein – biochemical, small-molecule microarray, fluorescence 635/667, psychiatric disease protein project, primary screen (AID 1075).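 Note: score combines 667 nm spot fluorescence with signal to noise.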 As to conditions: NRG1 binding, 635 nm fluorescence, higher = more signal.
The test system of experiment [7] is Neuregulin-1 EGF-like domain. Nature of the experiment: small molecules binding NRG1 EGF domain – biochemical, small-molecule microarray, 635 nm fluorescence, primary screen (AID 1081).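 Note: binding of the protein to compounds printed on small-molecule microarray slides.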 To be noted: higher = more signal.
Experiment [8] can be described thus: FRG1 expression reporter modulators in myotubes – cell-based, C2C12 myotubes, firefly/Renilla luciferase, luminescence, FRG1 inhibition for FSHD, primary screen (AID 1084). As to conditions: FRG1 promoter luciferase, higher = more signal, called active from +8 up or from −8 down.
Experiment [9] in a line: small molecules captured by biotinylated probe aFST – biochemical, small-molecule microarray, fluorescence 635/667, stem cell growth factor project, primary screen (AID 1086).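 Note: score merges 667 nm fluorescence with signal-to-noise of each printed compound spot.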 To be noted: higher = more signal.
Experiment [10] is described as follows: binders of probe aHhip on microarray, primary screen, stem cell growth factor project, biochemical, small-molecule microarray, fluorescence 635/667 (AID 1087).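 Note: score merges spot fluorescence at 667nm with spot signal to noise ratio.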 To be noted: higher = more signal.

Active and inactive are the calls of the source.

Pro-neuregulin-1, membrane-bound isoform (Homo sapiens), sequence (Q02297 whole entry, looked up, the tested form may be a part, canonical isoform): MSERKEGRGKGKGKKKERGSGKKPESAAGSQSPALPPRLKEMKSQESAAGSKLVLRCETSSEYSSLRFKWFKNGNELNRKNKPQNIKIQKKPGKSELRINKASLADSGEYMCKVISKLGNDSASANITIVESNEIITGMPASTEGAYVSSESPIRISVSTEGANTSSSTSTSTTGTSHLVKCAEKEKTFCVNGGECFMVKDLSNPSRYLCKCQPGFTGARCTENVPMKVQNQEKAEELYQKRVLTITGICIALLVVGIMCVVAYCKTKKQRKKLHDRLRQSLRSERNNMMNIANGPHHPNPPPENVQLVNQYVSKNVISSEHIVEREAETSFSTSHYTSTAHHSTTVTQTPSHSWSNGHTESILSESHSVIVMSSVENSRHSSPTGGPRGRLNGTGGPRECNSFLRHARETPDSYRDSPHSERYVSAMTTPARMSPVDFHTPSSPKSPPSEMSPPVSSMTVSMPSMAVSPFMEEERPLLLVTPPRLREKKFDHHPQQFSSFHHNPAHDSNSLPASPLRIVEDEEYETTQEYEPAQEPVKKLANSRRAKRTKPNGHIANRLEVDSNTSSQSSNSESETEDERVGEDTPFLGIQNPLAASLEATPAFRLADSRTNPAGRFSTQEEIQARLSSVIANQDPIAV
Neurogenic locus notch homolog protein 2 (Homo sapiens), sequence (Q04721 whole entry, looked up, canonical isoform): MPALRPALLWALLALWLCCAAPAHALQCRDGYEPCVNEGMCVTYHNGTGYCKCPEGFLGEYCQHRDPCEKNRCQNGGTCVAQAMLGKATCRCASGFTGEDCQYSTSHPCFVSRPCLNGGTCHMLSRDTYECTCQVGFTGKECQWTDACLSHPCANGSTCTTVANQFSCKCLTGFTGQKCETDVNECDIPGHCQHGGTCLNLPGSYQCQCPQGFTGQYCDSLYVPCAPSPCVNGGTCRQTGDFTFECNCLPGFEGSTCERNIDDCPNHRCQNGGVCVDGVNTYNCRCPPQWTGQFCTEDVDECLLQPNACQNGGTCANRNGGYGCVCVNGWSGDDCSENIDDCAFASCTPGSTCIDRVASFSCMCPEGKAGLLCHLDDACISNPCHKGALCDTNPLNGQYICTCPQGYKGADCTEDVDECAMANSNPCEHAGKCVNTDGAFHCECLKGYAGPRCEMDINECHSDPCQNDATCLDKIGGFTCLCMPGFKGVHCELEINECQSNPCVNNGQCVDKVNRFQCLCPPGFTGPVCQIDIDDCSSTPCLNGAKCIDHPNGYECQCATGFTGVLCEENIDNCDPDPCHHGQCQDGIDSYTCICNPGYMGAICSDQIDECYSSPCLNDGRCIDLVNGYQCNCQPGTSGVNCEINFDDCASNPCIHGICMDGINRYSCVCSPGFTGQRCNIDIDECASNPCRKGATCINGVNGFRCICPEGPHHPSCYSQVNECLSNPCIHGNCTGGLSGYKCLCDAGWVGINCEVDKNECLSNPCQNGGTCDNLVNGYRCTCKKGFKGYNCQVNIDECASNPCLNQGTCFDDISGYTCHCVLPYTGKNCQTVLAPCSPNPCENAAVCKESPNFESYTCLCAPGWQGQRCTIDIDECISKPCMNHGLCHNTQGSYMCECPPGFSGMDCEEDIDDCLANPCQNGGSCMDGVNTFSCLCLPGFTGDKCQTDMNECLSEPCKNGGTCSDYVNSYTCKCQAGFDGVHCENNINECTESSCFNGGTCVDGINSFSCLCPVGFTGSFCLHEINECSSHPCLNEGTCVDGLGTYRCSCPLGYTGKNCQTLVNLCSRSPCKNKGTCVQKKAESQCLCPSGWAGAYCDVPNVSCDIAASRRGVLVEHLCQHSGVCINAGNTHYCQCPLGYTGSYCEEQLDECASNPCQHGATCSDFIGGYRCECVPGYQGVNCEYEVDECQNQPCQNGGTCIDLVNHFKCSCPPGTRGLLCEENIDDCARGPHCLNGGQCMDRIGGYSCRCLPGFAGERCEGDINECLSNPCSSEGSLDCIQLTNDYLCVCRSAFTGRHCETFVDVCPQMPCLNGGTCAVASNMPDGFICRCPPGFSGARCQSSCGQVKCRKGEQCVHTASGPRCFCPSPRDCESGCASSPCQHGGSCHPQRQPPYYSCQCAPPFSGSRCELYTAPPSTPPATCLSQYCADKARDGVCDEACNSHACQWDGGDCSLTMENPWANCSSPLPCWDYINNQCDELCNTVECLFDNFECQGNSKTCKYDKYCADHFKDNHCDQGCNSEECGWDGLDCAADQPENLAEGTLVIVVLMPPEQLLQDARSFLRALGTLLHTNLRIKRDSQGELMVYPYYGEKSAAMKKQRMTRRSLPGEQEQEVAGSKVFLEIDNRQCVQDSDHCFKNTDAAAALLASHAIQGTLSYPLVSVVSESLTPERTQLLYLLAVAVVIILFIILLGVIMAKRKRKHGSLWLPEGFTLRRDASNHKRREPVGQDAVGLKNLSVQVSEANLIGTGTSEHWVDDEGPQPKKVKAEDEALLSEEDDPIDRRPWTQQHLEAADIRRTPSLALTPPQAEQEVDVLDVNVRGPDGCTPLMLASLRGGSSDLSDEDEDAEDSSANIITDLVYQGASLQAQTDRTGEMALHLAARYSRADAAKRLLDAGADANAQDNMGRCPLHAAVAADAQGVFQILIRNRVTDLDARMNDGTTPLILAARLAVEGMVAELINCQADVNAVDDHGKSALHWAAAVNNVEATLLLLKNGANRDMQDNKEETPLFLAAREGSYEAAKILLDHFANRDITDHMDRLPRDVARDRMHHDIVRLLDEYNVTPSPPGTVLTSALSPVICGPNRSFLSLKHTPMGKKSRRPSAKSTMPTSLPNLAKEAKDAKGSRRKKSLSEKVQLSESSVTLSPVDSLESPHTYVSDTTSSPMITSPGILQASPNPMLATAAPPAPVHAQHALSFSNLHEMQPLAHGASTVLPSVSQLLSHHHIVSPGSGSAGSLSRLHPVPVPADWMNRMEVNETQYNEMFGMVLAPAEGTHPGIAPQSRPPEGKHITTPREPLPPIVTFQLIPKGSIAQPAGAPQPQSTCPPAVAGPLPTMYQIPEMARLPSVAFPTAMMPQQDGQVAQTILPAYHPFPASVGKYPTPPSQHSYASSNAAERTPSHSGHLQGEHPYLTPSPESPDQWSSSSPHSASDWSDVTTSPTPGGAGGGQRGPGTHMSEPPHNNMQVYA

In the case of `COCCCNC(=O)[C@@]1(Cc2ccccc2I)c2ccccc2C(=O)N(Cc2ccccc2C(F)(F)F)[C@H]1c1ccc(CO)cc1`, the composite z-score was 0.088 in experiment [1]; 0.395 in experiment [2]; -0.0232 in experiment [3]; -0.283 in [4]; -1.01 in [5]; 0.988 in [6]. Besides, the composite z-score in [7] was 1.05; in experiment [9], 0.341; in experiment [10] it was 0.0826. Moreover, the z-score in [8] is -1.78 (inactive).

For `COC(=O)C[C@H]1O[C@]2(C(=O)N(C)c3ccccc32)[C@@H](C)[C@@H]1[Si](C)(C)c1ccccc1`, the composite z-score in experiment [1] is -0.486; in experiment [2], 0.0686; in [3], -0.0767; in experiment [4], 0.351; in [5], 0.731; in experiment [6], 0.033. For the same compound, the composite z-score turned out to be 0.854 in experiment [7], 0.333 in experiment [9] and 0.357 in [10]. In addition, the z-score in experiment [8] is -2.11 (inactive).

For `C=CC[C@]1(C(=O)NCCN2CCOCC2)N=C(c2ccc(OCCCO)cc2)O[C@H]1c1ccccc1`, the composite z-score is -0.038 in experiment [1]; 0.422 in experiment [2]; -0.0691 in [3]; 0.571 in [4]; 0.862 in experiment [5]; 0.0304 in experiment [6]. Moreover, the composite z-score in experiment [7] was 1.25; in experiment [9] it was 1.18; in experiment [10], -0.479. In addition, the z-score in experiment [8] is 1.37 (inactive).

In the case of `O=C1C2C=CC(C(O)c3ccccn3)N(Nc3ccc([N+](=O)[O-])cc3)C2C(=O)N1c1ccccc1` (stereo not given), the composite z-score came out at 0.0747 in experiment [1]; 0.369 in [2]; 0.0447 in [3]; 0.794 in experiment [4]; 1.33 in experiment [5]; 1.82 in [6]. For the same compound, the values for the composite z-score in experiment [7], in experiment [9] and in experiment [10] were 1.31, 0.512 and -0.0645, respectively. Further, the z-score in experiment [8] was 0.678 (inactive).

Regarding `CC(C)Cc1ccc(CN2CC[C@@H](NC(=O)c3ccccc3)C2)cc1`, the composite z-score in experiment [1] is 0.0315; in experiment [2], 0.481; in [3] it was -0.176; in experiment [4], -0.102; in [5], -0.859; in [6], 0.638. For the same compound, the composite z-score in experiment [7] was -0.368; in experiment [9] it was -0.174; in experiment [10], -0.13. Further, in experiment [8], the z-score was -0.623 (inactive).

For the compound `C=C[C@H](OC)[C@@H](O)c1ccc(OC)c(O)c1`, the composite z-score in experiment [1] was 0.694; in experiment [2], -1.02; in experiment [3], -0.137; in [4], -0.248; in experiment [5] it was -1.34; in [6], -0.967. Moreover, the values for the composite z-score in experiment [7], in [9] and in experiment [10] were -0.673, -1 and 0.107, respectively. Further, the z-score in experiment [8] was 0.0137 (inactive).

With `CO[C@H]1O[C@H](CO)[C@@H](OC(=O)CCc2ccccc2)[C@@H]2OC(=O)[C@@H](Cc3ccc4ccccc4c3)C/C=C/C[C@H](Cc3ccc4ccccc4c3)C(=O)O[C@@H]12`, the composite z-score is -0.129 in experiment [1]; 0.693 in [2]; -0.179 in experiment [3]; -0.0304 in [4]; -0.641 in [5]; 0.617 in experiment [6]. Further, the composite z-score in [7] was -0.127; in experiment [9], -0.354; in experiment [10], -0.0994. In experiment [8], the z-score is -1.72 (inactive).

With `C[C@]12C(=O)N(CCO)[C@@H]3C(=O)N(c4ccc(Cl)cc4)CC=CC31O[C@@H]1/C=C\CCCOC(=O)C12` (stereo not given in full), the composite z-score in experiment [1] is 0.721; in experiment [2], -0.581; in experiment [3] it was -0.0985; in experiment [4], -0.986; in experiment [5], -0.759; in experiment [6], 1.12. The figures for the composite z-score in experiment [7], in experiment [9] and in experiment [10] were 0.0495, -0.599 and -0.132, respectively. The z-score in experiment [8] was 0.868 (inactive).

Turning to `Cc1ccc(S(=O)(=O)N2[C@@H](c3ccccc3)C(C(=O)O)=C[C@H]2C(C)(C)C)cc1`, the composite z-score in [1] was -0.316; in [2], 1.81; in experiment [3], 0.0103; in experiment [4], 0.611; in experiment [5], 1.45; in experiment [6], 1.37. Further, the composite z-score in experiment [7] was 1.23; in [9], 0.736; in experiment [10] it was -0.156. The z-score in [8] was -1.84 (inactive).

For the compound `CO[C@H]1O[C@H](CO)[C@@H](OC(=O)Nc2cccc(F)c2)[C@H](OC(=O)c2cc3ccccc3[nH]2)[C@H]1OC(=O)c1cc2ccccc2[nH]1`, the composite z-score was -0.277 in [1]; -0.108 in experiment [2]; -0.0355 in [3]; 0.463 in experiment [4]; -0.0665 in experiment [5]; 1.33 in experiment [6]. Also, the composite z-score in experiment [7] is 0.24; in experiment [9], -0.238; in [10] it was -0.0726. The z-score in experiment [8] is -1.46 (inactive).

Take `COc1ccc([Si](C)(C)[C@H]2[C@H](CC(=O)N3CCC[C@H]3CO)O[C@@]3(C(=O)N(Cc4cccc(N5CCCCC5=O)c4)c4ccccc43)[C@@H]2C)cc1`: the composite z-score in experiment [1] is -0.381; in experiment [2] it was 0.519; in [3], -0.126; in experiment [4], 0.682; in experiment [5] it was 0.757; in experiment [6], 0.836. For the same compound, the results for the composite z-score in experiment [7], in experiment [9] and in experiment [10] were 1.14, 0.0346 and -0.0296, respectively. In addition, in experiment [8], the z-score was -3.74 (inactive).

Regarding `CN(C)C(=O)[C@]1(CCS(=O)(=O)c2ccccc2)N=C(c2ccc(OCCCO)cc2)O[C@@H]1c1ccccc1CN=[N+]=[N-]`, the composite z-score in experiment [1] was 0.04; in experiment [2], -0.313; in experiment [3], 0.0308; in experiment [4], 0.849; in experiment [5] it was 1.55; in experiment [6] it was 1.14. Further, the composite z-score in experiment [7] is 1.29; in experiment [9], 1.07; in experiment [10], -0.0994. Besides, in experiment [8], the z-score was -0.882 (inactive).

As to `Cc1ccc(S[C@]2(C(=O)NC3CC3)CC(=O)N(C3Cc4ccccc4C3)[C@@H]2c2ccc(CO)cc2I)cc1`, the composite z-score in [1] is 0.851; in experiment [2], -0.1; in [3], -0.133; in [4], -0.0222; in experiment [5], -0.603; in [6], 0.996. Further, the composite z-score in experiment [7] is 0.381; in experiment [9], -0.228; in [10], -0.286. The z-score in [8] was -2.24 (inactive).

Turning to `C=C(COC)C(=O)CC[C@H](OC(C)=O)c1ccc(CO)o1`, the composite z-score in [1] was -0.374; in [2], 0.275; in experiment [3], -0.148; in [4], 0.265; in experiment [5], -0.0537; in experiment [6] it was 0.0866. Besides, the composite z-score is 0.0976 in experiment [7], -0.225 in [9] and -0.132 in [10]. In addition, the z-score in experiment [8] was -0.28 (inactive).

For the origin of these results see PubChem BioAssay.
